Source: PubChem BioAssay AID651804 (National Center for Advancing Translational Sciences (NCATS), 2012)
The whole screen tested about 1,200 compounds, of which about 20 (2%) were called active. About 23% were inconclusive and are not listed. The sample holds actives, similar compounds and a random draw of the others, so the mix is not that of the screen. Calls follow the shape of the dose curve; as a rule, active = well fitted inhibition curve with a large enough effect; inconclusive = small, poorly fitted or top-dose-only effect; inactive = no such curve, though single readings can be large or run the other way.

Target: Transcriptional regulator ERG (Homo sapiens) (UniProt P11308)
Assay: qHTS for Small Molecule Inhibitors of the ERG Ets/DNA interaction: HTRF assay against cherry picks
Conditions: His-ERG Ets domain with biotin-DNA; series mostly up to 154 µM; activity change, negative = inhibition: at the top concentration
Summary of the method: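 HTRF of His-tagged ERG Ets domain (200 nM solution) with biotin-DNA (200 nM solution) in 300mM KCl, 50mM Tris-HCl pH 7.5, 1mM EDTA, 1mM DTT; 10 min RT. Anti-His cryptate donor plus streptavidin acceptor added, 10 min, FRET read at 615/665 nm.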
Potency is read from the fitted curve at half-maximal effect.

Sequence of Transcriptional regulator ERG (Homo sapiens) (P11308 whole entry, looked up): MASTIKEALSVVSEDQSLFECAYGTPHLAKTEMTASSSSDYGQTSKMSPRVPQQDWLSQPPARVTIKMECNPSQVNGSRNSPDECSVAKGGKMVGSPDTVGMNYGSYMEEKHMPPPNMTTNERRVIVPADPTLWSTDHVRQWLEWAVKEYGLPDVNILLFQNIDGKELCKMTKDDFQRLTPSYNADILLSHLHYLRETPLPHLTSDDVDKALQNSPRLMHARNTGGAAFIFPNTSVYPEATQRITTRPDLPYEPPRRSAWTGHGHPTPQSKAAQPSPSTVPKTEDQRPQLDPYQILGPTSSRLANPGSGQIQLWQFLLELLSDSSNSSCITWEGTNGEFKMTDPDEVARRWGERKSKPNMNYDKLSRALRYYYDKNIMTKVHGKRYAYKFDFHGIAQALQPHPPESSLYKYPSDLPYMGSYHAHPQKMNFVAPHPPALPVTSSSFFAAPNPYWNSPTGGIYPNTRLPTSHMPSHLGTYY

Activity change, negative = inhibition, inactive:
CCc1nn2c(=O)cc(CSCC(=O)Nc3ccccc3F)nc2s1 -2.81%
CC(C)CCNC(=O)c1ccc2c(SCC(=O)O)c3c(nc2c1)CCCC3 -25.2%
COC(=O)C1=C(C)NC(C)=C(C(=O)OC)C1c1ccc(-c2cccc(Cl)c2Cl)o1 10.5%
CCOc1cc(CNc2cccc3[nH]c(C)nc23)ccc1OC -20.8%
Cc1ccccc1-n1c(=O)n(CCc2ccccc2)c(=O)c2[nH]cnc21 -2.33%
COc1ccc(NC(=O)CSc2nc(C)c3c(c2C#N)CCCC3)cc1 -22.1%
CCn1ccc2c(OCC(=O)Nc3ccc(C(C)=O)cc3)cccc2c1=O -14.2%
CCOCCn1c(CN2CCCCC2)nc2c1c(=O)n(C)c(=O)n2C -23%
O=C(NCc1ccc(F)cc1F)c1cc(COc2c(F)cccc2F)on1 8.28%
CS(=O)(=O)N(CC(=O)Nc1ccccc1)c1cccc(Cl)c1Cl 1.01%
CC(=O)NC(CC(=O)Nc1nc(-c2ccccc2)c(C(C)=O)s1)c1ccccc1 (stereo unspecified) -23%
Cc1nccn1C[C@@H]1CCc2c(c3ccccc3n2C)C1=O -12.8%
Cn1nc(C(F)(F)F)c(C#N)c1N1CCN(c2ccccn2)CC1 -25.8%
COc1cccc(-c2nn(C)c3sc(C(=O)NCc4ccc(OC)cc4OC)cc23)c1 1.17%
CC1(C)C2CCC1(C)C(NCC(O)COc1ccc(C#N)cc1)C2 (stereo unspecified) -2.02%
COc1ccc(-c2cc(N)n(S(=O)(=O)Cc3ccccc3)n2)c(OC)c1 -25%
O=C1[C@H]2[C@@H](c3ccc(F)cc3)N3C(=O)N(c4cccc(F)c4)C(=O)[C@@]3(Cc3ccccc3)[C@H]2C(=O)N1C1CCCCC1 -28.6%
COc1ccc(Nc2ncnc3sccc23)cc1OC -22.8%
Cc1ccc(-c2noc(C3CCCN(C(=O)c4cccc([N+](=O)[O-])c4)C3)n2)o1 (stereo unspecified) -24.6%
CSc1nc2c(c(=O)[nH]1)C(c1cccc(Br)c1)CC(=O)N2 (stereo unspecified) -7%
COC(=O)[C@H](Cc1ccccc1)NC(=O)C1(OC(C)=O)CC(OC(C)=O)C(OC(C)=O)C(OC(C)=O)C1 (stereo partly specified) -7.96%
CNC(=O)C(=O)NCCN1CCN(C(=O)c2ccc([N+](=O)[O-])cc2)CC1 -38.6%
COC(=O)C(CCSC)NC(=O)c1cc2c(n(-c3ccccc3)c1=O)CC(C)(C)CC2=O (stereo unspecified) -23.7%
O=C(Nc1ccccc1Br)c1ccccc1-c1ccccc1 -19%
O=S(=O)(NCCNS(=O)(=O)c1ccc(F)cc1)c1ccc(F)cc1 -20.7%
Cc1ccc(NS(=O)(=O)c2ccc(NC(=O)c3ccccc3C(=O)O)cc2)cc1C -25.4%
COc1cc(OC)cc(C(=O)NCC(=O)OCc2csc(-c3ccccc3)n2)c1 34.1%
CN(C(=O)COC(=O)c1ccc(F)c(S(=O)(=O)N2CCOCC2)c1)C1CCS(=O)(=O)C1 (stereo unspecified) -15.2%
COc1ccc(C(=O)NCc2ccc(OCCN(C)C)cc2)cc1OC -16.1%
CC(=O)NNc1cc(N2CCOCC2)nc(N2CCOCC2)n1 0.53%
COCCNC(=O)Cn1c(=O)n(CCCC(=O)NCc2ccc3c(c2)OCO3)c(=O)c2sccc21 -28.9%
CCCCn1c(N)c(N(CCOC)C(=O)c2ccc(S(=O)(=O)N3CCCCC3)cc2)c(=O)[nH]c1=O 11.4%
N#Cc1c(NC(=O)CCCN2C(=O)c3ccccc3C2=O)oc(-c2ccccc2)c1-c1ccccc1 -4.08%
CC(=O)Nc1ccc(S(=O)(=O)N2CCCC(C(=O)N3CCN(c4ccccc4)CC3)C2)cc1 (stereo unspecified) -22.1%
COc1ccc(N(CCC(=O)Nc2ccccc2F)S(=O)(=O)c2ccc(C)cc2C)cc1 1.43%
CCn1nc(C)c(CNC(=O)c2cc(COc3ccccc3SC)on2)c1C -14.4%
Cc1cc(C)cc(-n2ccnc2SCC(=O)Nc2ccc(C)c(Cl)c2)c1 -25.1%
CCCN(CC(=O)Nc1ccc(F)c(F)c1F)C(=O)C1CC(=O)N(Cc2ccccc2)C1 (stereo unspecified) -22.6%
COc1ccc(OCCCC(=O)Nc2cccc(C(C)=O)c2)cc1 -26.7%
COC(=O)Cc1ccc(NC(=S)NC(C)(C)C)cc1 -5.89%
CC(=O)c1ccc(OCc2ccc(Oc3c(Cl)cccc3[N+](=O)[O-])cc2)cc1 -23.2%
O=C(Nc1ccc(-c2nc3ccccc3[nH]2)cc1)c1c(F)c(F)c(F)c(F)c1F -17.1%
CCOc1ccccc1N1CCN(C(=O)c2cc(S(=O)(=O)N(C)C)ccc2N2CCCC2)CC1 -17.2%
Cc1cccc(NC2(C(=O)O)CCCC2)c1 2.86%
Cc1nonc1C1CCCN1C(=O)c1cc(COc2ccc(F)cc2Cl)on1 (stereo unspecified) -30.1%
C=CCC[C@H](Cc1ccc(F)cc1)C(=O)OC[C@@H](Cc1c[nH]c2ccccc12)NC(=O)[C@H](CC=C)CC(=O)N(CCO)Cc1ccccc1 -14.7%
O=C(OCC(=O)c1ccc(Cl)s1)c1cncc(Br)c1 -17.7%
CCCCn1c(N)c(N(CC(C)C)C(=O)c2ccc(S(=O)(=O)N3CCC(C)CC3)cc2)c(=O)[nH]c1=O -4.46%
O=C(NC(c1ccccc1)C(Cl)Cl)c1ccccc1 (stereo unspecified) -11.6%
O=C(CNC(=S)N(Cc1ccccc1)Cc1cccnc1)NC1CCCCC1 -9.71%
CCc1cccc(C)c1NC(=O)CSc1nc(C)c(C)o1 -16.9%
Cc1cccc(C(=O)NCCNc2nc3cc(C)c(C)cc3cc2C)c1 -17.8%
COc1ccccc1NS(=O)(=O)c1ccc(C)c(NC(=O)c2c(C)noc2C)c1 -24.5%
Nc1ccccc1S(N)(=O)=O -1.75%
CSc1nc(-c2ccc(Cl)cc2)nn1C(=O)c1ccccc1 -19.6%
O=C(NCCCc1ccccc1)C(=O)NCC1OCCN1S(=O)(=O)c1cc(F)ccc1F (stereo unspecified) -21.2%
Cc1ccc(S(=O)(=O)NC2CCCC(C(=O)O)C2)cc1 (stereo unspecified) -6.9%
Cc1cccc(-n2c(-c3ccccc3)c[nH]c2=S)c1C -29.7%
Cc1cc(C)c(S(=O)(=O)N2CCN(C(=O)N3CCOCC3)CC2)c(C)c1 1.33%
COc1ccc(CNC(=O)COC(=O)CCOc2ccccc2)cc1 -27.1%
COc1ccc(S(=O)(=O)NCC2CC3C=CC2C3)cc1OC (stereo unspecified) -23.8%
O=C(CCN=C1NS(=O)(=O)c2ccccc21)OCc1ccccc1 -3.29%
CCCn1c(=O)c(C(=O)NNS(=O)(=O)c2ccc(C)cc2)c(O)c2ccccc21 -38.8%
C[C@H](NC(=O)[C@@H]1Cc2ccccc2CN1C(=O)OC(C)(C)C)C(=O)NC1CCCCC1 -5.84%
CCOc1ccc(NS(=O)(=O)c2ccc(NC(C)=O)c(OC)c2)cc1 -24.9%
CCN(CC(=O)N1CCCCCC1)S(=O)(=O)c1ccc(Cl)cc1 -18.2%
CCN(CC(=O)Nc1ccccc1C(F)(F)F)C(=O)c1ccc(N2C(=O)CCC2=O)cc1 -29.6%
Cn1ccc(C(=O)OCC(=O)Nc2ccccc2)n1 -10.8%
N#Cc1c(SCc2c(Cl)cccc2Cl)nc(N)[nH]c1=S -36.5%
CCOC(=O)CC1C(=O)NCCN1C(=O)c1c(F)cccc1F (stereo unspecified) -22.2%
Cc1cc2cc(CNC(=O)C(C)Oc3ccccc3)ccc2n1C (stereo unspecified) -9.92%
CC1(C)CC(=O)C(C(O)c2ccccc2)C(C)(C)N1 (stereo unspecified) -12.9%
O=C(NCCCc1ccccc1)C(=O)NCC1OCCN1S(=O)(=O)c1ccccc1 (stereo unspecified) -28.9%
Cc1cc(N)ccc1-n1c(C)ccc1C -13.7%
Cc1[nH]c2ccc(C(=O)OCC(=O)Nc3cccc(S(N)(=O)=O)c3)cc2c1C -12.7%
CC(=O)C(c1ccccc1)C(c1ccccc1)C(C)[N+](=O)[O-] (stereo unspecified) -25.3%
Cc1ccccc1C(=O)N/N=C1/SCC(=O)N1Cc1ccccc1 1.11%
O=C(Nc1cc(-c2nc3cc(Cl)ccc3o2)ccc1Cl)c1cccs1 111%
O=C(NCc1cccnc1)c1ccccc1-c1nc(-c2ccccc2)no1 -23.1%
COc1ccc(-c2n(CC(=O)OC3CC(C)CCC3C(C)C)c3ccccc3[n+]2C)cc1 (stereo unspecified) -5.73%
CCCCn1c(N)c(N(CC)C(=O)c2ccc(C#N)cc2)c(=O)[nH]c1=O -8.75%
CCn1cc(S(=O)(=O)Nc2ccc(Cl)cc2F)cn1 -8.65%
CCn1nc(C)cc1C(=O)N1CCCC(N2CCN(Cc3ccc4c(c3)OCO4)CC2)C1 (stereo unspecified) -15.2%
CNC(=S)N/N=C/c1c(C)nn(-c2ccccc2)c1Cl -37.2%
Cc1cc(C)cc(NC(=O)CCOc2ccccc2)c1 -18.5%
CC(=O)Nc1cccc(NC(=O)c2ccccc2OCc2c(C)noc2C)c1 -3.18%
CCOC(=O)CSc1nc2ccc(NC(=O)c3ccc(F)cc3)cc2s1 26.8%
c1ccc(Oc2ncnc3ccccc23)cc1 -23.6%
Cc1ccc(NC(=O)c2cc3cc(OC(F)(F)F)ccc3[nH]2)cc1 -19%
Cc1ccc(S(=O)(=O)N2CCC[C@H]2C(=O)NC2CCCCC2)cc1 -19.9%
CCC(c1nnnn1Cc1ccc(F)cc1)N1CCN(C)CC1 (stereo unspecified) -23.8%
NC(=O)c1ccccc1NCC(=O)c1ccc(F)cc1 -21.6%
COC(=O)C(C)Sc1ccc2nnc(CCNS(=O)(=O)c3ccc(C)cc3)n2n1 (stereo unspecified) -21.9%
CN(C)C=NC(=O)c1cc(C(=O)c2ccc(Cl)cc2)c[nH]1 -14.1%
COC(=O)c1ccccc1SC(CC(=O)c1ccccc1)c1ccc(F)cc1 (stereo unspecified) -9.34%
CC1(c2ccccc2Cl)NC(=O)N(CC(=O)Nc2ccccc2OC(F)F)C1=O (stereo unspecified) -6.9%
CCn1c(CSc2ncn[nH]2)nc2cc(C(=O)O)ccc21 -12.9%
CCC(Oc1ccccc1F)C(=O)NCCCn1ccnc1 (stereo unspecified) -4.46%
O=C1CCN(S(=O)(=O)c2ccc(Br)cc2)CCN1 -26.1%
Cc1ccc2nc3c(c(N)c2c1)CCN3C -20.7%
COc1ccc(C(=O)N[C@H](C(=O)N2CCN(c3ccccc3F)CC2)C(C)C)cc1 -6.15%
Cc1occc1C(=O)NCCc1ccc(Cl)cc1 2.02%
CCc1ccc(Nc2ncnc3nc[nH]c23)cc1 -29.9%
Cc1cc(C)nc(N2C(=O)CC(Cc3ccc(Cl)cc3)C2=O)n1 (stereo unspecified) -18.5%
CCN(C(=O)COC(=O)c1ccc(=O)n(Cc2ccccc2)n1)C1CCS(=O)(=O)C1 (stereo unspecified) -38%
COc1cc(CO)ccc1OCC(=O)Nc1cccc2ccccc12 -34.3%

Potency, active:
COc1ccc(OC)c2c1C(=O)c1ccccc1C2=O 35.5 µM
Nc1cccc2nc3ccccc3cc12 50.1 µM
O=C(OCC(=O)c1c[nH]c2ccccc12)c1ccc([N+](=O)[O-])s1 35.5 µM
CCCCn1c(=O)[nH]c2nc3cc(N)ccc3nc2c1=O 50.1 µM
CCCN1C[C@H](CSC)C[C@@H]2c3cccc4[nH]cc(c34)C[C@H]21 14.1 µM
COc1cccc2c1C(=N)c1c(O)c3c(c(O)c1C2=O)CC(O)(C(C)=O)CC3OC1CC(N)C(O)C(C)O1 (stereo unspecified) 3.98 µM
CN(CCO)C1=NS(=O)(=O)c2cc([N+](=O)[O-])ccc21 28.2 µM
O=C1C(SCCO)=C(SCCO)C(=O)c2ccccc21 50.1 µM
Cc1cc2[nH]c3c(c[n+](C)c4ccccc34)c2cc1C 3.55 µM
O=C1c2ccccc2C(=O)c2c1ncn2-c1ccccc1 15.8 µM
